# Source: PubChem BioAssay
# Active and inactive are the calls of the source.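 Rule for the calls: active = viability loss from added drug above about 55%, and viability with drug at most 40%, in both replicates (limit read from the data, passing the limit was not always enough); inconclusive = both conditions met in only one replicate; inactive = neither replicate meets both conditions.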
# Assay: reversal of MRP1-mediated doxorubicin resistance, pilot screen, H69AR cells, doxorubicin co-treatment (AID 601)
# Details: H69AR cells + 2 uM doxorubicin, CellTiter-Glo, 72 h; at 10 µM; stronger effect = higher value
row,SMILES,differential viability (reversal)
1,CC(C)(C)Cc1nc(-c2ccccn2)no1,7.35% (inactive)
2,CC1CCc2cc(F)cc3c(O)c(C(=O)NCC4CCCO4)c(=O)n1c23 (stereo not given),-8.57% (inactive)
3,Cn1cnnc1SCC(=O)Nc1sc2c(c1C#N)CCCCC2,11.4% (inactive)
4,CCCCCOC(=O)C1=C(C)N(C)C(=O)NC1c1cc(Br)c(O)c(OC)c1 (stereo not given),-3.32% (inactive)
5,COC(=O)c1cnc2c(C(F)(F)F)cccc2c1OC,11.6% (inactive)
6,O=C(COc1ccccc1)NCCSCc1ccco1,9.83% (inactive)
7,CCOC(=O)C(NC(=O)c1ccc(OC)cc1)(N1CCOCC1)C(F)(F)F (stereo not given),-2.41% (inactive)
8,Cc1ccc(S(=O)(=O)N2CCC(C(=O)N[C@@H](Cc3ccccc3)C(=O)O)CC2)cc1,9.85% (inactive)
9,COC(=O)c1cc(OC)c(OCc2cc(C(=O)OC)oc2C)c(OC)c1,1.03% (inactive)
10,O=C(Nc1cccc(O)c1)c1ccccc1,-7.51% (inactive)
11,Cn1c(=O)c2c(nc(SCCCC#N)n2Cc2ccccc2F)n(C)c1=O,-4.56% (inactive)
12,Cc1cc(=O)oc2ccc(OCC(=O)N3CCC(C)CC3)cc12,5.65% (inactive)
13,CC(C(=O)N1CCCCC1)n1ncn2cccc2c1=O (stereo not given),17.3% (inactive)
14,O=C(Nc1ccccc1C(=O)NCC1CCCO1)c1ccco1 (stereo not given),-1.63% (inactive)
15,Cc1cc(C)n(CC2CC(=O)N(c3ccc(Cl)c(Cl)c3)C2=O)n1 (stereo not given),10.4% (inactive)
16,CC(=O)c1cn(CC(=O)NCc2ccc3c(c2)OCO3)c2ccccc12,6.8% (inactive)
17,Cc1ccc(S(=O)(=O)n2nc(OC(=O)c3ccco3)cc2N)cc1,4.73% (inactive)
18,O=C(Cc1cccs1)Nc1ccccc1C(=O)O,5.91% (inactive)
19,CC1CCN(S(=O)(=O)c2ccc3[nH]cc(C(=O)NCCN4CCOCC4)c(=O)c3c2)CC1,2.28% (inactive)
20,CC(C)(C)NC(=O)NC(=O)COc1ccccc1C#N,25.7% (inactive)

row,SMILES,differential viability (reversal)
1,COc1ccccc1NC(=O)C1=C(C)Nc2ncnn2C1c1ccc(C)o1 (stereo not given),11.7% (inactive)
2,COc1cccc(NC(=O)CSc2nnc(-c3cc(-c4ccccn4)nc4ccccc34)o2)c1,-3.28% (inactive)
3,O=C(Nc1ccc2c(c1)nc1n2CCSC1)c1ccccc1,15.9% (inactive)
4,O=C(O)c1cc(/C=N\O)ccc1OCc1ccccc1,11.7% (inactive)
5,CC(=O)Nc1cccc(OCC(O)Cn2cnc3ccccc32)c1 (stereo not given),5.28% (inactive)
6,Cc1cc(/C=N/n2cnnc2)c(C)n1-c1ccc(Cl)cc1Cl,10.1% (inactive)
7,CC1CN(C(=O)CSc2nnc(-c3ccncc3)n2-c2ccccc2)CC(C)O1 (stereo not given),-5% (inactive)
8,CCn1cc(S(=O)(=O)CC(=O)Nc2ccc(OC)cc2)c2ccccc21,21.4% (inactive)
9,O=C(c1ccco1)N1CCN(S(=O)(=O)c2ccc(C3CCCCC3)cc2)CC1,0.505% (inactive)
10,CC(C(=O)N1CCOCC1)N1c2cccc3cccc(c23)S1(=O)=O (stereo not given),0.905% (inactive)
11,CCOc1ccc(C2/C(=C(/O)c3ccc(OC)cc3)C(=O)C(=O)N2c2cc(C)on2)cc1OC (stereo not given),-10.3% (inactive)
12,COC(=O)c1cccc(S(=O)(=O)N2CCN(c3nc4ccccc4s3)CC2)c1,8.71% (inactive)
13,CSC1=C(C#N)C(c2ccc(Cl)cc2)C2=C(CC(C)(C)CC2=O)N1 (stereo not given),32.4% (inactive)
14,CCOc1ccccc1NC(=O)CN(c1ccc(C)cc1)S(=O)(=O)c1c(C)noc1C,-9.07% (inactive)
15,Cc1ccc(C2N(c3ccc(Cl)c(Cl)c3)C(=O)C3CCCN32)o1 (stereo not given),6.78% (inactive)
16,Cc1ccc2[nH]cc(C(=O)CN3CCC4(CC3)OCCO4)c2c1,1.75% (inactive)
17,O=S1(=O)CC(N2CCCCC2)C(N2CCCCC2)C1 (stereo not given),16.9% (inactive)
18,C=CCn1c(N)c(C(=O)NCCC2=CCCCC2)sc1=S,7.14% (inactive)
19,COc1cc(OC)cc(-n2nnnc2SCC(=O)N2CCCC2)c1,-4.62% (inactive)
20,Cc1cc2oc(=O)cc(CN3CCN(Cc4ccc5c(c4)OCO5)CC3)c2cc1C,0.615% (inactive)

# Same assay, conditions: H69AR cells + 2 uM doxorubicin, CellTiter-Glo, 72 h; measured here: viability with 2 uM doxorubicin; at 10 µM; stronger effect = lower value
row,SMILES,viability [%]
1,CC(C)(C)Cc1nc(-c2ccccn2)no1,92.9
2,CC1CCc2cc(F)cc3c(O)c(C(=O)NCC4CCCO4)c(=O)n1c23 (stereo not given),94.2
3,Cn1cnnc1SCC(=O)Nc1sc2c(c1C#N)CCCCC2,83.9
4,CCCCCOC(=O)C1=C(C)N(C)C(=O)NC1c1cc(Br)c(O)c(OC)c1 (stereo not given),86.5
5,COC(=O)c1cnc2c(C(F)(F)F)cccc2c1OC,86.8
6,O=C(COc1ccccc1)NCCSCc1ccco1,79.4
7,CCOC(=O)C(NC(=O)c1ccc(OC)cc1)(N1CCOCC1)C(F)(F)F (stereo not given),102
8,Cc1ccc(S(=O)(=O)N2CCC(C(=O)N[C@@H](Cc3ccccc3)C(=O)O)CC2)cc1,77.1
9,COC(=O)c1cc(OC)c(OCc2cc(C(=O)OC)oc2C)c(OC)c1,89.7
10,O=C(Nc1cccc(O)c1)c1ccccc1,103
11,Cn1c(=O)c2c(nc(SCCCC#N)n2Cc2ccccc2F)n(C)c1=O,75.8
12,Cc1cc(=O)oc2ccc(OCC(=O)N3CCC(C)CC3)cc12,90.7
13,CC(C(=O)N1CCCCC1)n1ncn2cccc2c1=O (stereo not given),85.1
14,O=C(Nc1ccccc1C(=O)NCC1CCCO1)c1ccco1 (stereo not given),100
15,Cc1cc(C)n(CC2CC(=O)N(c3ccc(Cl)c(Cl)c3)C2=O)n1 (stereo not given),93.4
16,CC(=O)c1cn(CC(=O)NCc2ccc3c(c2)OCO3)c2ccccc12,92.2
17,Cc1ccc(S(=O)(=O)n2nc(OC(=O)c3ccco3)cc2N)cc1,84
18,O=C(Cc1cccs1)Nc1ccccc1C(=O)O,97.2
19,CC1CCN(S(=O)(=O)c2ccc3[nH]cc(C(=O)NCCN4CCOCC4)c(=O)c3c2)CC1,94.1
20,CC(C)(C)NC(=O)NC(=O)COc1ccccc1C#N,80.7

row,SMILES,viability [%]
1,COc1ccccc1NC(=O)C1=C(C)Nc2ncnn2C1c1ccc(C)o1 (stereo not given),87.6
2,COc1cccc(NC(=O)CSc2nnc(-c3cc(-c4ccccn4)nc4ccccc34)o2)c1,79.7
3,O=C(Nc1ccc2c(c1)nc1n2CCSC1)c1ccccc1,76.8
4,O=C(O)c1cc(/C=N\O)ccc1OCc1ccccc1,91.2
5,CC(=O)Nc1cccc(OCC(O)Cn2cnc3ccccc32)c1 (stereo not given),92.7
6,Cc1cc(/C=N/n2cnnc2)c(C)n1-c1ccc(Cl)cc1Cl,80.5
7,CC1CN(C(=O)CSc2nnc(-c3ccncc3)n2-c2ccccc2)CC(C)O1 (stereo not given),103
8,CCn1cc(S(=O)(=O)CC(=O)Nc2ccc(OC)cc2)c2ccccc21,70.4
9,O=C(c1ccco1)N1CCN(S(=O)(=O)c2ccc(C3CCCCC3)cc2)CC1,85.1
10,CC(C(=O)N1CCOCC1)N1c2cccc3cccc(c23)S1(=O)=O (stereo not given),92.6
11,CCOc1ccc(C2/C(=C(/O)c3ccc(OC)cc3)C(=O)C(=O)N2c2cc(C)on2)cc1OC (stereo not given),99.7
12,COC(=O)c1cccc(S(=O)(=O)N2CCN(c3nc4ccccc4s3)CC2)c1,72.3
13,CSC1=C(C#N)C(c2ccc(Cl)cc2)C2=C(CC(C)(C)CC2=O)N1 (stereo not given),33.6
14,CCOc1ccccc1NC(=O)CN(c1ccc(C)cc1)S(=O)(=O)c1c(C)noc1C,90.1
15,Cc1ccc(C2N(c3ccc(Cl)c(Cl)c3)C(=O)C3CCCN32)o1 (stereo not given),89.4
16,Cc1ccc2[nH]cc(C(=O)CN3CCC4(CC3)OCCO4)c2c1,90.5
17,O=S1(=O)CC(N2CCCCC2)C(N2CCCCC2)C1 (stereo not given),78.3
18,C=CCn1c(N)c(C(=O)NCCC2=CCCCC2)sc1=S,76
19,COc1cc(OC)cc(-n2nnnc2SCC(=O)N2CCCC2)c1,92
20,Cc1cc2oc(=O)cc(CN3CCN(Cc4ccc5c(c4)OCO5)CC3)c2cc1C,80
